Most compounds without a hit are left out; they make up all but 21% or so of the library.
Pf growth 96h = P. falciparum growth inhibition at 96 hour, primary screen for plastid delayed-death inhibitors; Potency, µM (top dose mostly 28.7 µM), for the others: top-dose activity change, negative = inhibition, actives largely listed as inhibitors; actives 6.9% (n = 320,000); P. falciparum luciferase reporter growth, 96 h; note: potency is the fitted concentration of half-maximal effect; % is set by controls: 0 for no effect and ±100 for the full control effect
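Two parasite generations (96 h, 37 C, 5% CO2) of compound exposure in infected erythrocytes (0.05% parasitemia, 2% hematocrit). Luciferase-reporter P. falciparum; decreased luminescence indicates inhibited growth, aimed at apicoplast-acting delayed death.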
Pf growth 48h = P. falciparum growth inhibition at 48 hours (one generation) | P. falciparum luciferase growth in erythrocytes, 48 h | Potency, µM (series often up to 28.7 µM), for the others: at the highest dose activity change, negative = inhibition, usual class: inhibitors | actives 5.9% (n = 310,000) | AID 504832; note: potency is the fitted concentration of half-maximal effect; % is set by controls: 0 for no effect and ±100 for the full control effect
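Luminescence readout; reporter = integrated firefly luciferase in P. falciparum. RBC culture at 2% hematocrit, 0.1% parasitemia final, 37 C/5% CO2; decreased signal taken as growth inhibition.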
NS1 function inh = influenza NS1 inhibition | Potency, µM (titrated, usually from 46.1 µM), without a hit: at the highest dose activity, positive = more growth | actives 0.4% (n = 270,000) | AID 2326; calls by dose curve; note: potency is the fitted concentration of half-maximal effect; actives are rising curves; nearly all actives have a fitted effect of over 50% in size
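Growth recovery, yeast-based: influenza A NS1 expressed in S. cerevisiae causes slow growth, and suppressors are detected by OD600. The parent strain without NS1 is used as positive control.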
CHX counter = counter-screen hit for Shiga toxin inhibitors, cycloheximide; actives 12% (n = 300,000); AID 2314; cell reporter, cycloheximide protein synthesis inhibition counterscreen; max response, %; in the data active = max response mostly above about 13%, no sharp cut-off; inactive = mostly below about 14%; note: read at 38.3 µM for the half of the compounds with a filed dose; 0% is about no effect
Sm TGR block = blocks Schistosoma mansoni thioredoxin glutathione reductase; Q962Y6; purified TGR, DTNB reduction, TNB absorbance 405 nm; Potency, µM (series often up to 114 µM), for inactives: at the top dose activity change, negative = inhibition, most hits filed as inhibitors; actives 3% (n = 360,000); note: potency is the fitted concentration of half-maximal effect; % is set by controls: 0 for no effect and ±100 for the full control effect; nearly all actives have a fitted effect of over 60% in size
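TGR 20 nM + NADPH 100 uM (dispensed conc.), cpd preinc 15 min RT; start with NADPH (500 uM addition) then DTNB (15 mM addition). Kinetic TNB absorbance, 405 nm filter. Four-parameter Hill fit across titration.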
Shiga toxin inh = blocks Shiga toxin action in Vero cells. Vero cells, Shiga toxin protein synthesis inhibition reporter. inhibition, % at 38.7 µM. actives 9.2% (n = 290,000). AID 2315; in the data active = inhibition mostly above about 28%, no sharp cut-off; inactive = mostly below about 43%; note: 0% is about no effect
The depositor's hits bear a star; u = inconclusive; x = no result given; [ ] = dose if it differs, or a comment. Unless noted, calls come from the whole dose curve; as a rule, active = well fitted curve in the direction sought with a large enough effect; inconclusive = small, poorly fitted or top-dose-only effect, or another doubt; inactive = no such curve, though single readings can be large; an effect the other way counts as inactive or inconclusive.

SMILES	Pf growth 96h	Pf growth 48h	NS1 function inh	CHX counter	Sm TGR block	Shiga toxin inh
CCn1c(COc2cccc(OC)c2)nnc1SCC(=O)NC1CCCC1	u	-27.5%	20.6%	35.8*	3.3%	-9.3
Cc1ccccc1C[n+]1cccc2ccccc21	u	0.37µM*	x	x	-1.3%	x
CCCNC(=O)c1c(CSc2ccccc2)noc1C(=O)NCc1ccccc1	14.7µM*	u	-19.1%	2.2	12.6%	-1.2
COc1ccccc1C(=O)NCCC(=O)N1CC=C(c2ccccc2)CC1	u	11.7µM*	x	x	-5.4%	x
CCC1(C)N=c2c(c(=O)n(C)c(=O)n2C)=NO1 (stereo unspecified)	8.7%	x	-6.9%	-4.7	-11.5%	-15.1
CCOC(=O)c1cc(NC(=O)c2ccoc2C)cc(C(=O)OCC)c1	14.3%	u	-31.0%	16.7*	-0.9%	19.0
C=Cn1c(C(=O)O)ccc1-c1ccc(CC)cc1	105.4%	u	-126.6%	41.6*	-21.8%	34.7
CCOC(=O)c1c(C)[nH]c(C)c1C(=O)COc1ncnc2cc([N+](=O)[O-])ccc12	-64.3%	u	x	-3.2	-14.0%	2.8
COc1ccc(OCc2cc(C(=O)N3CCCC(O)C3)no2)c2ccccc12 (stereo unspecified)	u	-4.3%	-20.1%	55.4*	u	121.6*
COc1cc(OC)c(NC(=O)c2cc(CN3CCOCC3)on2)cc1Cl	x	x	x	x	1.1%	x
CCOC(=O)c1[nH]c2ccccc2c1NC(C)=O	22.2%	-1.7%	3.3%	-3.7	-0.4%	-6.9
COc1ccc(-c2noc(-c3ccccc3-c3ccccc3)n2)cc1	u	10.2%	-6.9%	-2.7	10.1%	-11.0
COc1ccc(-c2nc(-c3ccc(Br)o3)no2)cc1	-15.9%	x	-0.2%	28.5*	0.0%	63.9*
COc1cc(C(=O)NC2CC(C)(C)CC(C)(C)C2)ccc1OC1CCN(C(C)=O)CC1	9.28µM*	u	13.1%	-4.0	-24.7%	-3.9
CC(=O)c1cccc(NC(=O)c2ccc(C)c(S(=O)(=O)N3CCOCC3)c2)c1	2.1%	u	-18.8%	0.8	3.9%	2.1
Cc1ccc(CNC(=S)Nc2ccc(OC(F)F)cc2C)cc1	u	-17.8%	12.7%	6.5	-2.9%	-4.5
CCCc1cc(C(=O)NC2CCCC2)no1	-32.6%	119.8%	-15.3%	40.6*	0.9%	86.0*
COc1ccc(CCNC(=O)CSc2cc(=O)[nH]c(N)n2)cc1OC	11.7µM*	3.9%	5.5%	1.6	6.5%	19.2
CNC(=O)CSc1cn(CC(=O)N(C(C)C)C(C)C)c2ccccc12	10.4µM*	1.0%	x	-2.2	7.4%	23.4
CN(CCO)c1cc(N2CCC3(CC2)OCCO3)c2nonc2c1[N+](=O)[O-]	u	4.1%	13.3%	-2.3	28.2µM*	-9.1
O=C(COC(=O)c1cnccn1)c1ccc(Cl)c([N+](=O)[O-])c1	28.3%	2.5%	4.5%	3.7	39.8µM*	10.8
COCCN(CCOC)Cc1c(O)ccc2c1O/C(=C\c1ccco1)C2=O	-14.6%	x	13.9%	-0.5	3.55µM*	3.0
CC(C)Cc1nnc(NC(=O)c2ccc(S(=O)(=O)N3CCCC3)cc2)s1	-12.7%	1.1%	x	x	-4.3%	x
CCOC(=O)c1c(C)oc2ncnc(Nc3cccc(C(F)(F)F)c3)c12	x	x	x	x	-1.7%	x
Fc1c(F)c(F)c(CSc2nc3ccccc3[nH]2)c(F)c1F	32.0%	u	-3.0%	25.2*	-7.8%	71.1*
SMILES	Pf growth 96h	Pf growth 48h	NS1 function inh	CHX counter	Sm TGR block	Shiga toxin inh
O=C(NC1CCCC1)c1cccc2c1C(=O)c1ccc(/C=C/c3ccccc3)cc1S2(=O)=O	1.85µM*	u	x	x	u	x
CNS(=O)(=O)c1ccc(NC(=O)c2ccccn2)cc1	190.5%	146.7%	-4.5%	62.8*	3.7%	22.9*
COc1cc(/C=N/Nc2cccc(C)c2)ccc1OC(=O)c1ccco1	12.3%	-11.0%	-4.3%	38.6*	-16.9%	19.7
COc1ccc(C(C(=O)NC2CCCCC2)N(C(=O)c2sc(C)nc2C)c2ccc(C(C)=O)cc2)cc1 (stereo unspecified)	9.28µM*	u	u	-3.9	-18.1%	3.1
CCN(CC)c1ccc(C(=O)NCc2ccc3c(c2)CCN3C(C)=O)cc1	x	x	x	x	-0.4%	x
O=C(CSc1nnc(NC(=O)c2ccccc2F)s1)NC1CCCC1	-5.2%	u	u	27.1*	2.6%	64.6*
CC(C)(C)OC(=O)N1CCC(c2c(C(=O)NC3CCN(Cc4ccccc4)CC3)cnn2-c2cccc(F)c2)CC1	x	x	x	x	-1.4%	x
COc1ccc(C(=O)NCCc2ccccc2)cc1[N+](=O)[O-]	17.6%	45.2%	-7.4%	31.6*	4.2%	50.1*
CC(C)c1cc(C(=O)N2CCCC(CCC(=O)NCc3ccccc3F)C2)n(C)n1 (stereo unspecified)	0.5%	-5.0%	0.6%	-2.7	x	34.1
N/C(=N\OC(=O)c1cccc(Br)c1)c1ccccn1	-25.2%	-83.1%	-62.1%	65.8*	6.6%	35.9*
CCOC(=O)Cc1ccc(NC(=O)Nc2cc3c(cc2N2CCCCC2)n(C)c(=O)n3C)cc1	x	x	x	x	-2.9%	x
Cc1cc(SCC(=O)Nc2ccc(O)cc2)n2nc(C)c(-c3ccccc3)c2n1	2.0%	-3.8%	-6.1%	1.6	2.1%	20.6
O=C1/C(=C\c2ccco2)SC(=S)N1c1ccc(O)cc1	13.0%	-21.1%	-28.8%	7.9	u	11.2
CCN1CCC2(CCN(C(=O)c3cc(COc4cc(C)ccc4C)on3)C2)C1 (stereo unspecified)	-15.3%	u	10.0%	10.2	-25.1%	3.2
CCn1cc(C(=O)NCc2ccc(C)cc2)c(=O)c2cc(S(=O)(=O)N(C)C)ccc21	1.8%	u	-4.9%	4.4	6.3%	-7.9
O=C(Nc1ccc(C(F)(F)F)cc1)c1csc(-c2ccncc2)n1	u	u	-5.8%	9.5	-3.5%	-15.9
CCC(C)(C)NC(=O)c1cc(C(=O)OC)cc([N+](=O)[O-])c1	5.7%	x	10.4%	-5.5	-13.1%	-2.7
COc1cc2c(cc1OC)C(NC(=O)c1ccc(C)cc1)CC2=O (stereo unspecified)	38.1%	-1.4%	1.5%	-3.6	2.4%	-6.2
O=c1cc(-c2ccccc2)nc(SCc2ccccc2F)[nH]1	2.5%	-4.0%	-0.2%	-3.6	x	6.5
O=C(Nc1ccccc1OC(=O)c1ccc(Cl)cc1)c1ccc(Cl)cc1	u	u	-3.4%	36.5*	0.4%	33.9*

Compound activity from PubChem BioAssay.
